For 40 molecules, AC50 and outcome results are on record in PubChem BioAssay (EPA / NIEHS).

Each structure is given as a SMILES string. The source made the active and inactive calls. The calls were made as follows: active = hit-call score of the fitted dose curve at least 0.9, where 1 is the maximum; inactive = score below 0.9.

This test is described as follows: ATG_DR4_LXR_CIS: Attagene CIS-FACTORIAL HepG2 Assay for human Liver X Receptor (LXR), DR4 submotif (AID 2282929). As to conditions: HepG2 Attagene DR4 cis-reporter, mRNA transcription; actives raise or lower the signal. The protocol: ATG_CIS is a cell-based, multiplexed-readout assay that uses HepG2, a human liver cell line, with measurements taken at 24 hours after chemical dosing in a 24-well plate.ATG_DR4_LXR_CIS is one of 52 assay component(s) measured or calculated from the ATG_CIS assay. It is designed to make measurements of mRNA induction, a form of inducible reporter, as detected with fluorescence intensity signals by Reverse transcription polymerase chain reaction (RT-PCR) and Capillary electrophoresis technology.Data from the assay component ATG_DR4_LXR_CIS was analyzed into 1 assay endpoint. This assay endpoint, ATG_DR4_LXR_CIS, was analyzed with bidirectional fitting relative to DMSO as the negative control and baseline of activity. Using a type of inducible reporter, measures of mRNA for gain or loss-of-signal activity can be used to understand the reporter gene at the transcription factor-level as they relate to the gene NR1H2 and NR1H3. Furthermore, this assay endpoint can be referred to as a primary readout, because this assay has produced multiple assay endpoints where this one serves a reporter gene function. To generalize the intended target to other relatable targets, this assay endpoint is annotated to the nuclear receptor intended target family, where the subfamily is non-steroidal.
Human liver HepG2 cells are transiently transfected with multiple reporter transcription units (MRTUs) in 6-well plates using FuGene 6 reagent (Roche; 3 ml FuGene/1 mg DNA). The MRTU constructs are regulated by a cis-regulating element (promoter). […] A major difference between the CIS and TRANS system is that in CIS activities of endogenous TFs are measured, whereas the TRANS assay evaluates changes in activities of exogenous, chimeric NR-Gal4 proteins. […] At the end of 24 hour incubation, total RNA was isolated using TriZol reagent (Invitrogen). The isolated RNA is then reverse-transcribed using oligo(dT) primer and Mo-MLV reverse transcriptase (Invitrogen) with DNAse I (Ambion) treatment for 30 min. The one-tenth of the produced cDNA was amplified by PCR using Taq DNA polymerase (Invitrogen) and two reporter sequence-specific primers. The PCR products were fluorescently labeled by primer extension with 6-arboxyfluorescein (6-FAM) 5'-labeled reporter sequence-specific primer (2 min at 95 C, 20 s at 68 C and 10 min at 72 C) and these products were digested with 5U of HpaI (New England Biolabs) for 2h at 37 C. The fragments were purified using Qiaquick PCR columns (Qiagen), analyzed on an ABI 3130xL genetic analyzer (Applied Biosystems) with peak positions identified by using a set of X-rhodamine (ROX)-labeled MapMarker1000 molecular weight standards (BioVentures). The raw capillary electrophoresis data was processed using Attagraph software (Attagene).
The AC50 is the concentration at which the activity in the assay is half-maximal. `COCCOCCC[Si](C)(O[Si](C)(C)C)O[Si](C)(C)C`: the half-maximal activity concentration (AC50) is 54.1 µM (active).

Regarding `CN(C(=O)C(F)(F)C(F)(F)C(F)(F)F)[Si](C)(C)C`, the outcome was inactive.

For `O=C(O)C(F)(F)C(F)(F)C(F)(F)C(F)(F)C(F)(F)C(F)(F)C(F)F`, the molecule was called inactive.

As to `Cc1cc(C)c(O)c(C(C)(C)C)c1`, the molecule was classed as inactive.

Take `NC(=O)C(F)(F)C(F)(F)C(F)(F)F`: the outcome was inactive.

On to `O=C=Nc1cccc2c(N=C=O)cccc12`, for which the molecule was called inactive.

Consider `Oc1ccc(C2(c3ccc(O)c(C4CCCCC4)c3)CCCCC2)cc1C1CCCCC1`, for which the AC50 was 2.73 µM (active).

`CCc1cc(Cc2cc(CC)c(N)c(CC)c2)cc(CC)c1N`: the AC50 was 24.2 µM (active).

For `O=S(=O)(O)CCC(F)(F)C(F)(F)C(F)(F)C(F)(F)F`, the call was inactive.

Take `CCCCCCCCCCCCC[N+](C)(C)Cc1ccccc1`: the outcome was inactive.

As for `C#CC(O)CCC` (stereo not given), the result was inactive.

Regarding `O=C1OC(=O)c2ccc3c4c(ccc1c24)C(=O)OC3=O`, the molecule was called inactive.

Regarding `CCCCCCCCCCCCCC[P+](CCCC)(CCCC)CCCC`, the call was inactive.

Consider `Cc1ccc(S(=O)(=O)C(I)I)cc1`, for which the molecule was called inactive.

On to `OCC(O)CC(F)(F)C(F)(F)C(F)(F)C(F)(F)C(F)(F)C(F)(F)C(F)(F)C(F)(F)F` (stereo not given), for which the outcome was inactive.

With `CCCCCCCCCc1ccc(OCCO)cc1`, the half-maximal activity concentration (AC50) was 19.3 µM (active).

In the case of `O=S(=O)(O)c1ccc(Cl)cc1`, the result was inactive.

As to `CCN(CC)c1ccc(C=O)cc1`, the result was inactive.

In the case of `CC1CCCCC1`, the call was inactive.

As for `CCN=C1C=CC(=C(c2ccc(N(CC)CC)cc2)c2ccc(N(CC)CC)cc2)c2ccccc21`, the half-maximal activity concentration (AC50) was 0.655 µM (active).

Consider `CC(C)(C)C(=O)C1C(=O)c2ccccc2C1=O`, for which the outcome was inactive.

With `CCCCCC/C=C/CCCCCCCC(=O)O`, the result was inactive.

In the case of `O=c1cccc[nH]1`, the molecule was classed as inactive.

Take `CC(C)OC=O`: the molecule was called inactive.

As for `CCC(Cc1c(I)cc(I)c(N)c1I)C(=O)O` (stereo not given), the call was inactive.

Consider `Cc1cc(O)c(C(C)(C)C)cc1C(C)(C)C`, for which the molecule was classed as inactive.

On to `COc1ccccc1C=O`, for which the molecule was called inactive.

Consider `COC(F)(C(F)F)C(F)(F)F` (stereo not given), for which the result was inactive.

With `CCOC(C=C(C)CCC=C(C)C)OCC`, the call was inactive.

As for `CCCCCCCC/C=C\CCCCCCCC(=O)N(C)CC(=O)O`, the result was inactive.

Take `CC(=O)C=O`: the molecule was classed as inactive.

Take `O=C=NCc1cccc(CN=C=O)c1`: the molecule was called inactive.

In the case of `c1ccc(C[P+](c2ccccc2)(c2ccccc2)c2ccccc2)cc1`, the AC50 was 100 µM (active).

Consider `CCCCC(CC)COC(=O)c1ccc(N(C)C)cc1` (stereo not given), for which the half-maximal activity concentration (AC50) was 64.7 µM (active).

On to `CC1=CCC2C(=O)OC(=O)C2C1` (stereo not given), for which the result was inactive.

Regarding `CO[Si](CCCOCC1CO1)(OC)OC` (stereo not given), the result was inactive.

Consider `CCN=c1cc2oc3cc(NCC)c(C)cc3c(-c3ccccc3C(=O)OCC)c-2cc1C`, for which the AC50 is 4.45 µM (active).

Consider `CCC(=O)OC(C)c1ccccc1` (stereo not given), for which the result was inactive.

For the molecule `CCN(CC)c1ccc(C=O)c(O)c1`, the half-maximal activity concentration (AC50) was 67.2 µM (active).

For `CNS(=O)(=O)C(F)(F)C(F)(F)C(F)(F)C(F)(F)C(F)(F)C(F)(F)C(F)(F)C(F)(F)F`, the molecule was called inactive.
